Measured values taken from PubChem BioAssay (NCI).
About 83,000 compounds went through this panel and 20% of them were active in at least one assay; those are over-represented in the sample as a whole.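 The test compound was applied at a single concentration to cells in 96-well plates for 48 hours, and percent growth was recorded.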 Unmarked numbers belong to inactive results. The source made the active and inactive calls. How the source made its calls: active means growth percent below 10; inactive means the rest.

What follows are compounds tested on NCI/ADR-RES ovarian (assay: NCI-60 one-dose screen, 48 h (100 = growth as untreated, 0 = no growth, -100 = all killed)). Settings: 10 µM unless noted.

| SMILES | growth |
| --- | --- |
| O=S(=O)(NCCNc1nccc(-c2c(-c3ccc(F)c(O)c3)nc3occn23)n1)c1ccccc1 | 109% |
| Cc1ccc2[nH]c(=O)cc(-n3nncc3COc3ccc(C=O)cc3)c2c1 | 109% |
| Brc1ccc(C2CC(c3cccc(Nc4ccncc4)c3)=NN2c2ccccc2)cc1 (stereo not drawn) | 79.2% |
| COc1cc(NCC(O)CN(CC(C)C)C2CCCC2)c2ncccc2c1 (stereo not drawn) | 89.2% |
| CC(=O)OCCCCCNc1ccccc1 | 102% |
| CN1CCN(CC#CCNC(=O)[C@]23CCC(C)(C)C[C@H]2C2=CC[C@@H]4[C@@]5(C)Cc6c([nH]c7ccccc67)C(C)(C)[C@@H]5CC[C@@]4(C)[C@]2(C)CC3)CC1 | 76.9% |
| COc1c(Cl)cc(Cl)c2ccc(C=C3C(=O)N(C)C(=O)N(C)C3=O)nc12 | 106% |
| Nc1c(C(=O)Nc2ccc(Cl)cc2)cc(-c2nc3ccccc3s2)c(=O)n1NS(=O)(=O)c1ccc(Cl)cc1 | 105% |
| COc1ccc(C(=O)c2cc3c(N)c(C(=O)Nc4cccc(Br)c4C)sc3nc2C)cc1 | 0.768% (active) |
| CCN(CC)S(=O)(=O)c1cccc([N+](=O)[O-])c1 | 103% |
| CCc1c(Nc2ccc(C)cc2)nc(N)[nH]c1=O | 106% |
| CN1CCN(c2cc(F)c(NC3=C(Cl)C(=O)c4ncccc4C3=O)c(F)c2)CC1 | 37.9% |
| Cn1c(COC(=O)NCCn2ccnc2)nc2c(N3CCOCC3)nc(-c3ccccc3)nc21 | -1.95% (active) |
| COc1cc(CNC(=O)CCCCC[P+](c2ccccc2)(c2ccccc2)c2ccccc2)c(OC)c2c1OCO2 | 105% |
| CC(=O)OCC(=O)[C@@]1(O)CC[C@H]2[C@@H]3CC(=C(Br)Br)C4=CC(=O)CC[C@]4(C)[C@H]3C(=O)C[C@@]21C | 89.5% |
| O=C1CCCCCCCCC(O)C(O)CCCC(c2cccs2)O1 (stereo not drawn) | 91.1% |
| COC(=O)C1=C(C(=O)ONCCN(C)C)C2C=CC1(C(Cc1ccccc1)Nc1ccc(F)cc1)O2 (stereo not drawn) | 102% |
| CS(=O)(=O)c1ccc(-c2cc3c(oc2=O)-c2ccccc2OC3O)cc1 (stereo not drawn) | 105% |
| Clc1ccc(C2CC(c3cccc(Nc4ccncc4)c3)=NN2c2ccc(Cl)cc2)cc1 (stereo not drawn) | 11.2% |

| SMILES | growth |
| --- | --- |
| CCN(CC)CCCCCCNc1cc(OC)cc2cccnc12 | 82.9% |
| Clc1cc(Cl)cc(N2N=C(c3cccc(Nc4ccncc4)c3)CC2c2ccc3c(c2)OCO3)c1 (stereo not drawn) | 66.9% |
| CC(=O)N1N=C(c2cccc(Nc3ccncc3)c2)CC1c1ccc2c(c1)OCO2 (stereo not drawn) | 97.2% |
| COc1cc(/C=C/C(=O)c2c(C)oc3nc[nH]c(=O)c23)ccc1O | 101% |
| Cc1ccc(C2C3CC4CCCCC4N3[C@@]3(C(=O)Nc4cc(Cl)ccc43)C2C(=O)c2nc3ccccc3[nH]2)cc1 (stereo partly drawn) | 41.7% |
| CCCCCOc1ccc(/C=N/Nc2cc(C)nc3ccc(Br)cc23)cc1 | 63.6% |
| C=C1C(=O)O[C@H]2[C@H]1CC/C(COC(=O)/C=C/c1c[nH]c3ccccc13)=C\CC[C@@]1(C)O[C@@H]21 | -26.9% (active) |
| CCCCCN1C=C/C(=C\C(=O)N(C)c2ccc(Br)cc2)c2ccccc21 | 100% |
| COc1cc2nc(-c3ccc(C(F)(F)F)cc3)cc(OCCN3CCC(O)CC3)c2cc1OC | 53.5% |
| COc1cccc(-c2nc3occn3c2-c2ccnc(NCCCNS(=O)(=O)c3cccc(F)c3)n2)c1 | 85.8% |
| COc1ccc(C(=O)c2cc3c(N)c(C(=O)Nc4cccc5ccccc45)sc3nc2C)cc1 | 8.37% (active) |
| CCCCCCCCCCN=C(N)N=C(N)N | 79.5% |
| CN1CCN(Cc2ccc(NC(=O)c3cncc(C#Cc4cnccc4C(F)(F)F)c3)cc2C(F)(F)F)CC1 | 85.8% |
| C=C(C)[C@@H]1CC[C@]2(CO)CC[C@]3(C)[C@H](CC[C@@H]4[C@@]5(C)CCCNC(C)(C)[C@@H]5CC[C@]43C)[C@@H]12 | 44.8% |
| O=S(=O)(NCCNc1nccc(-c2c(-c3cccc(F)c3)nc3occn23)n1)c1cccc2ccccc12 | 48.8% |
| CC(=O)N1c2ccccc2NC2=C(C(=O)N(C)C2(C)C)C1C (stereo not drawn) | 102% |
| O=C(Nc1ccc(F)cc1)c1c(NC(=O)C(F)(F)F)sc2c1CCCCC2 | 0.19% (active) |
| O=C1Nc2c(ccc(Cl)c2Cl)/C1=C/c1ccc([N+](=O)[O-])cc1 | 93.9% |
| COc1ccc(-c2nc(N/N=C/c3ccco3)nc(N3CCOCC3)c2C#N)cc1 | 86.4% |
